The panel holds about 83,000 compounds, 20% with a hit somewhere; the sample as a whole holds those more often.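 Activity criterion: percent growth below 10, measured after cells in 96-well plates were exposed to a single compound concentration for 48 hours.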 The source made the active and inactive calls.
What was measured:
Experiment in all cases: NCI-60 one-dose screen, 48 h (100 = growth as untreated, 0 = no growth, -100 = all killed)
Conditions in all cases: 10 µM unless noted
[1] = test system: SK-MEL-2 melanoma
[2] = test system: EKVX NSCLC
[3] = test system: SN12C renal
[4] = test system: UO-31 renal
[5] = test system: TK-10 renal
[6] = test system: ACHN renal
[7] = test system: CAKI-1 renal
[8] = test system: A498 renal
[9] = test system: CCRF-CEM leukemia
[10] = test system: MOLT-4 leukemia

Measured: growth

Cc1c[n+](Cc2ccc3ccccc3c2)cn1Cc1ccc2ccccc2c1
active: [1] -48.5% | [3] 7.56% | [5] -4.54% | [9] 3.95% | [10] -3.59%
inactive: [2] 38.1% | [4] 77.6% | [6] 89.5% | [7] 94% | [8] 50.1%

CN1CCc2nc3sc(C(N)=O)c(N)c3c(-c3cccs3)c2C1
active: [4] 4.13% | [6] 8.41% | [8] -1.55%
inactive: [1] 27.3% | [2] 47.7% | [3] 29.1% | [5] 43% | [7] 38.8% | [9] 19.3% | [10] 62.1%

O=C(CN1CCCCC1)Nc1nc(-c2cc3ccccc3oc2=O)cs1
inactive: [1] 112% | [2] 96.1% | [3] 96.1% | [4] 82.9% | [5] 138% | [6] 100% | [7] 95.9% | [8] 97.3% | [9] 102% | [10] 98.9%

O=C(NNC(=O)c1ccc(NC(=O)c2ccccn2)cc1)Nc1ccc([N+](=O)[O-])cc1
inactive: [1] 106% | [2] 102% | [3] 96.6% | [4] 75.8% | [5] 101% | [6] 95.5% | [7] 91.6% | [8] 104% | [9] 103% | [10] 103%

Cc1c(O)cc(-c2cnc(Nc3ccccc3)s2)c(O)c1C
inactive: [1] 99.4% | [2] 87.9% | [3] 94% | [4] 86.9% | [5] 134% | [6] 91.6% | [7] 86.9% | [8] 75.1% | [9] 78.5% | [10] 62.8%

CCCn1cc2c(=O)nc3sc(Cc4ccccc4)c(C)n3c2n1
inactive: [1] 93.7% | [2] 104% | [3] 104% | [4] 78.5% | [5] 92.9% | [6] 109% | [7] 87.7% | [8] 100% | [9] 92.3% | [10] 78%

O=c1[nH]c(Cc2nc3ccccc3s2)nc2cc(Br)ccc12
inactive: [1] 57.5% | [2] 87.5% | [3] 81.3% | [4] 37.3% | [5] 94.3% | [6] 35.9% | [7] 58.7% | [8] 95.7% | [9] 56.2% | [10] 59%

CCCCNC(=O)Oc1ccc(/C(=C(/C)Cc2ccc(OC)cc2)c2ccc(OCCN(CC)CC)cc2)cc1
inactive: [1] 102% | [2] 83.9% | [3] 83.8% | [4] 58.4% | [5] 79.7% | [6] 91.1% | [7] 89.9% | [8] 102% | [9] 49.3% | [10] 48.3%

C=CC[Se]C(=O)Cc1c(C)n(C(=O)c2ccc(Cl)cc2)c2ccc(OC)cc12
active: [1] 8.51% | [2] -62.6% | [3] -30.4% | [4] -80% | [5] -33.5% | [6] -61% | [7] -59.3% | [8] -28.1% | [10] 5.11%
inactive: [9] 10.5%

CC(C)c1ccc(-n2c(=S)[nH]c3sc4cc(O)ccc4c3c2=O)cc1
inactive: [1] 121% | [2] 103% | [3] 99.5% | [4] 77% | [5] 123% | [6] 99% | [7] 91.7% | [8] 61.5% | [9] 103% | [10] 98%

O=S(=O)(Nc1cc(F)cc(Cl)c1)c1ccc(-c2cnc(C3CC3)o2)cc1
active: [8] -6.52%
inactive: [1] 52.8% | [2] 38% | [3] 45.8% | [4] 39.3% | [5] 47.7% | [6] 34.4% | [7] 31.3% | [9] 23.6% | [10] 31.9%

Nc1nc(N)c(-c2ccc(Cl)c(Cl)c2)c(CBr)n1
inactive: [1] 87.6% | [2] 85.3% | [3] 79.2% | [4] 88.7% | [5] 83.6% | [6] 68.4% | [7] 82.3% | [8] 89.9% | [9] 55.8% | [10] 61.3%

Cc1[nH]c(=O)[nH]c(=O)c1Br
inactive: [1] 148% | [2] 106% | [3] 98% | [4] 105% | [5] 114% | [6] 104% | [7] 92.9% | [8] 103% | [9] 107% | [10] 94%

CC1=NC2=Nn3c(c4cnn(-c5ccccc5)c4n/c3=N\N)NN2C(c2ccccc2)=C1
active: [3] -63.4%
inactive: [1] 101% | [2] 80.7% | [4] 70.3% | [5] 109% | [6] 85.8% | [7] 76.5% | [8] 91% | [9] 101% | [10] 103%

CCCCCC(/C=N\NC(=S)N/N=C/C(=C/c1ccccc1)CCCCC)=C\c1ccccc1
inactive: [1] 80.9% | [2] 76.6% | [3] 68.1% | [4] 45.4% | [5] 87.3% | [6] 69.3% | [7] 42.1% | [8] 70.1% | [9] 31.1% | [10] 42%

Cc1cccc(CNc2c3ccccc3nc3ccccc23)c1
inactive: [1] 38% | [2] 44.5% | [3] 26.1% | [4] 14.7% | [5] 38.4% | [6] 15.8% | [7] 17.7% | [9] 14.8%
active: [8] -2.22% | [10] 2.32%

CCCCCCC12CCC(=O)N1CCc1cncn12 (stereo not given)
inactive: [1] 108% | [2] 99.9% | [3] 102% | [4] 109% | [5] 92.5% | [6] 109% | [7] 109% | [8] 99.2% | [9] 95.4% | [10] 104%

CCOC(=O)n1ccn(C)c1=S
inactive: [1] 97.8% | [2] 100% | [3] 105% | [4] 80.7% | [5] 98.6% | [6] 99.3% | [7] 95.4% | [8] 115% | [9] 98% | [10] 103%

CCOCCNC1=C(Cl)C(=O)c2ccccc2C1=O
inactive: [1] 92.3% | [2] 106% | [3] 100% | [4] 105% | [5] 125% | [6] 110% | [7] 115% | [8] 94.4% | [9] 102% | [10] 89.2%

OB1OCc2cc(/C=C/c3cccc(C(F)(F)F)c3)ccc21
inactive: [1] 60.2% | [2] 26.5% | [3] 15.2%
active: [4] -28.6% | [5] -19.3% | [6] -91.6% | [7] -46% | [8] 6.25% | [9] 7.57% | [10] -3.42%

NC(=O)c1cc(I)ccc1NC(=O)/C=C/c1ccccc1
active: [1] -31.7% | [8] -14.9% | [10] 4.56%
inactive: [2] 36.1% | [3] 31.5% | [4] 28.1% | [5] 60.8% | [6] 38.2% | [7] 25.6% | [9] 11.9%

S=c1sc2c(Cl)nc(-c3cccnc3)nc2n1-c1ccccc1
inactive: [1] 21.6% | [2] 89.6% | [5] 90.2% | [7] 73.9% | [8] 92%
active: [3] 2% | [4] -85.6% | [6] -6.92% | [9] -31.7% | [10] -41.5%

O=C(CSc1nc2ccc([N+](=O)[O-])cc2[nH]1)Nc1ccc([N+](=O)[O-])cc1
inactive: [2] 20.3% | [5] 31.8% | [6] 21.4% | [7] 12.7% | [9] 16.8%
active: [1] -5.26% | [3] 9.04% | [4] 9.43% | [8] -6.66% | [10] 5.72%

O=C(/C=C/c1ccco1)Nc1ncc(Cc2cccc(C(F)(F)F)c2)s1
active: [8] -6.36%
inactive: [1] 23.4% | [2] 25% | [3] 20.9% | [4] 11.8% | [5] 33.6% | [6] 11.7% | [7] 20.5% | [9] 14.5% | [10] 14%

CC(=O)O[C@@H]1C[C@]2(C(C)C)O[C@@]1(C)[C@@H]1CCC(C)=C1[C@@H]2OC(=O)/C=C/c1ccccc1
active: [8] -4.32%
inactive: [1] 89.7% | [2] 83.5% | [3] 48.4% | [4] 60.5% | [5] 95.4% | [6] 34.6% | [7] 71.3% | [9] 84.9% | [10] 83.8%

CCCCC1=C(P(=O)(O)O)N[C@H](C(=O)O)CS1
inactive: [1] 103% | [2] 90.5% | [3] 88.2% | [4] 73.5% | [5] 94.8% | [6] 97.9% | [7] 94.1% | [8] 100% | [9] 96.8% | [10] 102%

N#CC1=C(N)Oc2c(sc3c(Br)cccc23)C1c1ccc(Cl)cc1 (stereo not given)
active: [1] -2.16% | [10] 3.26%
inactive: [2] 34.3% | [3] 30% | [4] 34.2% | [5] 37.8% | [6] 43.6% | [7] 39.3% | [8] 16.3% | [9] 13.7%

CC/C(=C(/c1ccc(Cl)cc1)c1ccc(OCCN2CCCCC2)cc1)c1ccc(OC)cc1
inactive: [1] 90.6% | [2] 58.5% | [3] 74.8% | [4] 66.2% | [5] 80.7% | [6] 81.2% | [7] 72.3% | [8] 118% | [9] 28.8% | [10] 25.8%

— PubChem BioAssay (NCI)
